# Hit rate of the full screen: of about 310,000 compounds, about 14,000 (4.5%) showed an effect of 50% or more. The effect is printed as a negative number. Shown is part of a subset that was picked to be rich in strong results.
# Biological target: human ether-à-go-go-related gene (hERG) potassium channel (human, UniProt Q12809)
# Assay: primary screen, population patch clamp on CHO cells stably expressing hERG; higher = less effect of the substance
# 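Note: peak tail current of the secondary pulse compared with the same well before compound.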
# human ether-à-go-go-related gene (hERG) potassium channel, sequence (Q12809 whole entry, looked up): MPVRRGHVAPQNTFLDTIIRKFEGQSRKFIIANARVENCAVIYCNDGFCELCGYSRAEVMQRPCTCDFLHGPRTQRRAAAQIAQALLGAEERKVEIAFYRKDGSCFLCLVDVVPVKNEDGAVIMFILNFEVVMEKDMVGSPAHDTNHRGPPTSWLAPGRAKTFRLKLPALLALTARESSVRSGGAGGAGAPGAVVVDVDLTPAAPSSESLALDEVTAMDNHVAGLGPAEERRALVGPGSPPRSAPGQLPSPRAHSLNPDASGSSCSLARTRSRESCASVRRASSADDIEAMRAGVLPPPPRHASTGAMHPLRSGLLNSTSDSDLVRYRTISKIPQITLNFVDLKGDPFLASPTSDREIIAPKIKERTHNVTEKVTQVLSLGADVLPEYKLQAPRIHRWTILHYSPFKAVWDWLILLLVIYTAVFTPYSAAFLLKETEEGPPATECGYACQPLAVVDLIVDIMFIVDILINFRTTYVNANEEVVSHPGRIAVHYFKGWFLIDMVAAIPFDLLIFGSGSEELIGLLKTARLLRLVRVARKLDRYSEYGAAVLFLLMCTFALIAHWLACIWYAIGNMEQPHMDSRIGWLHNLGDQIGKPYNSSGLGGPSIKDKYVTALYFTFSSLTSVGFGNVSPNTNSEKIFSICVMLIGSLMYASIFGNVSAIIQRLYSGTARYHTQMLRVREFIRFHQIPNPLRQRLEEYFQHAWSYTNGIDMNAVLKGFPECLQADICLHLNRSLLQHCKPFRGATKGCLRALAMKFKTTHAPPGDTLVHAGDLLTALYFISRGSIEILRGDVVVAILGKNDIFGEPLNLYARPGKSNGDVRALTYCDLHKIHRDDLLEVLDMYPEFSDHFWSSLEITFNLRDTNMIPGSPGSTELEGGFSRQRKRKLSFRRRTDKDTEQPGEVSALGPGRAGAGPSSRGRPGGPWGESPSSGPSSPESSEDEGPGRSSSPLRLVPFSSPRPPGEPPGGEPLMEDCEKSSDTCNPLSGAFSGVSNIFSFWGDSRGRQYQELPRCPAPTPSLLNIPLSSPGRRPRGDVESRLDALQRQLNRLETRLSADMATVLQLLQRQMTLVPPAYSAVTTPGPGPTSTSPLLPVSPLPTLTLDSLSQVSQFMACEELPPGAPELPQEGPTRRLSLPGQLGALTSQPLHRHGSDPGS
row,Structure (SMILES),"hERG current change (%, negative = inhibition) at 10uM"
1,CN(CC(=O)Nc1ccc(N2CCOCC2)cc1)CC(=O)Nc1ccc(N2CCOCC2)cc1,6.39%
2,O=C(C1CCCCC1)N1CCc2[nH]c3ccc(F)cc3c2C1,-3.94%
3,Cc1nc(-c2cccnc2)sc1C(=O)N/N=C/c1ccccc1Cl,-75.5%
4,CCc1ccc(CNc2ccc3c(c2)ncn3C(C)(C)C)cc1,-36.1%
5,Fc1ccc(NC(=S)N2CCCC2)cc1Cl,8.95%
6,COc1cccc(Nc2nc(N)nc(CCl)n2)c1,0.476%
7,COCc1ccc(C(=O)N(C)CC2CCCN(CCc3ccccc3F)C2)o1 (stereo not shown),-41%
8,O=C(CNc1ccc2ccccc2c1)N/N=C/c1ccc(OC(=O)/C=C/c2ccco2)cc1,22.7%
9,Cc1ccc[n+](CC(=O)c2ccc(-c3ccccc3)cc2)c1.[Br-],-52.4%
10,CC[N+]12CCC(CC1)C(C(O)(c1ccccc1)c1ccccc1)C2.[Br-] (stereo not shown),-5.24%
11,CCN(CC)c1ccc(C(=O)c2ccccc2C(=O)O)c(O)c1,3.8%
12,NC(=O)CCCn1c(C(=O)c2cc(Cl)c(N)c(Cl)c2)c2ccc(C(F)(F)F)cc2[n+]1[O-],-41.1%
13,Nc1nc2n(n1)C(=O)CC(c1ccccc1[N+](=O)[O-])N2 (stereo not shown),41.7%
14,O=C(N/N=C/c1ccc(Cl)cc1)c1nc2ccc([N+](=O)[O-])cc2c(=O)[nH]1,-27.3%
15,Cc1ccsc1/C=N/NC(=O)CN1CCN(S(=O)(=O)c2ccc(Br)cc2)CC1,-41.7%
16,CCN1CCN(Cc2ccc(NC(=O)Nc3ccc(OC)cc3)cc2)CC1,-7.9%
17,O=C(c1ccccc1F)N1CCN(c2ncccn2)CC1,3.24%
18,Cc1ccc(NC(=O)CSc2nnc(-c3cccnc3)n2CCN2CCCCC2)cc1,-69%
19,CN(C(=O)CC1C(=O)NCCN1Cc1ccc(F)cc1Cl)C1CCCCC1 (stereo not shown),-2.68%
20,COc1ccc(CCNC(=O)Cc2cc(=O)[nH]c(=O)[nH]2)cc1OC,-9.44%
21,Cc1ccc(CN2CC(C(=O)Nc3cccc(S(=O)(=O)N4CCCCC4)c3)CC2=O)cc1 (stereo not shown),6.85%
22,CCCCn1c(SCc2nc(N)nc(Nc3ccccc3C)n2)nc2ccccc2c1=O,-1.63%
23,CCc1ccc2nc3nc(C)cc(C)c3c(N)c2c1,1.12%
24,COc1cc2c(cc1OC)[C@H](C)N(C(=O)NCc1ccccc1)CC2,5.78%
25,Cc1ccc(-n2c(SCC(=O)N3CCCCC3)nc(O)cc2=O)cc1,16.1%
26,O=C(OCC#Cc1c(COC(=O)c2ccccc2)nnn1Cc1ccccc1)c1ccccc1,5.67%
27,COc1cc(-c2nc3cccc(C)n3c2NCC2CCCO2)ccc1O (stereo not shown),-51.4%
28,CCCC[n+]1ccn(C2=C([O-])c3ccccc3C(=O)/C2=N\S(=O)(=O)c2ccc(Br)cc2)c1,-20.7%

row,Structure (SMILES),"hERG current change (%, negative = inhibition) at 10uM"
1,CCOc1ccc(/C=N/NC(=O)C2(O)c3ccccc3-c3ccccc32)cc1,4.13%
2,Cc1ccc(S(=O)(=O)Nc2cccc(C(=O)N3CCCC3)c2)cc1F,-0.933%
3,COC(=O)C1=NN(c2cccc(C)c2)C2C(=O)N(c3ccccc3OC)C(=O)C12 (stereo not shown),-4.79%
4,CCOC(=O)CC(=O)c1cc(OC)c(OC)c(OC)c1,-3.44%
5,Cc1nc2c(c(=O)n1CCC1=CCCCC1)c1nc3ccccc3nc1n2/N=C/c1ccco1,-22%
6,CCCOc1ccc(/C(O)=C2/C(=O)C(=O)N(CCCOC)C2c2cccnc2)cc1 (stereo not shown),-5.91%
7,O=C(CNS(=O)(=O)c1ccc(F)cc1)N1CCCC1,12%
8,Cc1ccccc1C(=O)NC(=S)Nc1ccccc1[N+](=O)[O-],18.1%
9,Cc1ccc(OCCn2cc(/C=N/NC(=O)c3ccncc3)c3ccccc32)cc1,-7.64%
10,COc1ccc(CNC(=O)COC(=O)[C@H](Cc2c[nH]c3ccccc23)NC(=O)c2cccs2)cc1,-0.701%
11,Cc1cccc(Nc2nc3c(s2)CCCC3)c1,-8.11%
12,CCOC(=O)N1CCN(C(=O)c2cc3cc(C)ccc3[nH]2)CC1,-7.43%
13,CC12CCC(=O)N1C(C(=O)Nc1ccc(Cl)c(S(=O)(=O)N3CCCCC3)c1)CS2 (stereo not shown),-34.3%
14,Cc1cc(C)c2nc(-c3ccccn3)cc(C(=O)Nc3cc(C)on3)c2c1,10.4%
15,CCc1ccc(-c2cc(C(=O)N/N=C/c3ccccn3)[nH]n2)cc1,-41.7%
16,Cc1ccccc1-n1nnnc1SCc1cc(=O)n2ccsc2n1,-25.6%
17,CS(=O)(=O)O.CSc1ccc2c(c1)C(N1CCN(C)CC1)Cc1ccccc1S2 (stereo not shown),-65.9%
18,CCN(CC(=O)NCc1ccc(Cl)cc1)C(=O)c1oc2ccccc2c1C,-54.5%
19,COc1ccc(-n2cc(CN[C@H]3CCCCNC3=O)c(-c3cccc(F)c3)n2)cc1,-64.1%
20,N#C/C(=C/c1cc[nH]c1)C(N)=S,14.2%
21,Cc1cc(NC(=O)CSCC(=O)N(C)Cc2ccc(Cl)c(Cl)c2)no1,-9.94%
22,Cc1cccc(NC(=O)CN2CCC(C(=O)c3ccc4c(c3)OCCO4)CC2)c1,-54.2%
23,CC(C)(CO)NC(=O)C(Cc1ccccc1)N1C(=O)c2ccccc2C1=O (stereo not shown),17%
24,CN1C(=O)/C(=C\c2ccncc2)SC1=Nc1ccccc1,-11.2%
25,COc1cccc(SCC2(O)CCN(C(=O)c3ccc(Cl)cc3)CC2)c1,-69%
26,Cc1cccc(N2CCN(C(=O)c3ccc4c(c3)CCN4S(C)(=O)=O)CC2)c1C,-14.8%
27,CCOc1ccc(OCCC(=O)N2CCc3cc(OC)c(OC)cc3C2)cc1,-20.6%

# — article PMC4336329 (PLoS ONE, 2015)
